Source: the supplement of paper PMC10849652
About 7,900 targets were measured; listed, in parts, are those with a hit and a random draw of the rest. About 0.6% of all pairs of compound and target were hits. Values without a mark were called inactive.

compound: NC1(c2ccc(-c3nc4ccn5c(=O)[nH]nc5c4cc3-c3ccccc3)cc2)CCC1; assay: log2 fold change, soluble protein after heating vs DMSO (PISA); higher = thermal stabilisation; K562 cells, 10 uM, 30 min; active = over 0.2 and 3.5 SD of the protein, either way, in both replicates (recomputed)
Procedure, shortened: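 Soluble protein was quantified by TMTpro 16plex LC-MS/MS after channel sums were equalised. It was obtained as the supernatant after 21,000xg for 90 min from pooled aliquots of K562 cells (2×10^6 cells/mL, 10 μM compound, 30 min) heated for 3 min across 48°C-58°C and extracted in PBS with 0.5% NP-40 at 4°C. Thermal stability values are relative to control samples and come from duplicates. They are given as log2 fold changes.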

Chain of UniProt P53367 (P53367 whole entry, looked up): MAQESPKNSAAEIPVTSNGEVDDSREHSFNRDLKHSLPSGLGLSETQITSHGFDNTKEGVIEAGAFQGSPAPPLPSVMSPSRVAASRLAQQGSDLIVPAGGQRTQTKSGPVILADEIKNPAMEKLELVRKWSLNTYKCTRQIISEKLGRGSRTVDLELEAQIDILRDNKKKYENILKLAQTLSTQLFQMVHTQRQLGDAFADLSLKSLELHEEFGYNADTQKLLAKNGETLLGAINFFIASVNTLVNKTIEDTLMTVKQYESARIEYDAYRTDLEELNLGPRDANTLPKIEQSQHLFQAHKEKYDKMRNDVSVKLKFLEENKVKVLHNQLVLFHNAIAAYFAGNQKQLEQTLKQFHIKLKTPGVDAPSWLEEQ
Chain of UniProt P42331 (P42331 whole entry, looked up): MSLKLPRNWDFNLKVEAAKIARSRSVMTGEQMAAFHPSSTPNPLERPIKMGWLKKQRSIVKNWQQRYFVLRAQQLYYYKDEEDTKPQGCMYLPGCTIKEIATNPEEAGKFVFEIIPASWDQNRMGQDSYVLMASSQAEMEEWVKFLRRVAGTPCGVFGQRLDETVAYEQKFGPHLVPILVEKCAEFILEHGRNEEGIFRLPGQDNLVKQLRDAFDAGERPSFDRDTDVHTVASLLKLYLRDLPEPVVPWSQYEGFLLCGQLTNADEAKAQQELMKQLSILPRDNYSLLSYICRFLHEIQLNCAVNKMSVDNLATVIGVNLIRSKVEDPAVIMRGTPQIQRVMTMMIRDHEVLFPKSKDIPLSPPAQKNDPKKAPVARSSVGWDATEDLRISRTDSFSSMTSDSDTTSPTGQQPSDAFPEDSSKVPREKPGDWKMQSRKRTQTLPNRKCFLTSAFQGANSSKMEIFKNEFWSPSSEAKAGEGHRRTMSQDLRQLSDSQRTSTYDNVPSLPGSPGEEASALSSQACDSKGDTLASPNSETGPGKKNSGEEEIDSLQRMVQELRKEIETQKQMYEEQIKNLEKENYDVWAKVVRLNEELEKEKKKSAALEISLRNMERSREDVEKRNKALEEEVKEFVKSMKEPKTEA
Chain of UniProt Q9UKU0 (Q9UKU0 whole entry, looked up): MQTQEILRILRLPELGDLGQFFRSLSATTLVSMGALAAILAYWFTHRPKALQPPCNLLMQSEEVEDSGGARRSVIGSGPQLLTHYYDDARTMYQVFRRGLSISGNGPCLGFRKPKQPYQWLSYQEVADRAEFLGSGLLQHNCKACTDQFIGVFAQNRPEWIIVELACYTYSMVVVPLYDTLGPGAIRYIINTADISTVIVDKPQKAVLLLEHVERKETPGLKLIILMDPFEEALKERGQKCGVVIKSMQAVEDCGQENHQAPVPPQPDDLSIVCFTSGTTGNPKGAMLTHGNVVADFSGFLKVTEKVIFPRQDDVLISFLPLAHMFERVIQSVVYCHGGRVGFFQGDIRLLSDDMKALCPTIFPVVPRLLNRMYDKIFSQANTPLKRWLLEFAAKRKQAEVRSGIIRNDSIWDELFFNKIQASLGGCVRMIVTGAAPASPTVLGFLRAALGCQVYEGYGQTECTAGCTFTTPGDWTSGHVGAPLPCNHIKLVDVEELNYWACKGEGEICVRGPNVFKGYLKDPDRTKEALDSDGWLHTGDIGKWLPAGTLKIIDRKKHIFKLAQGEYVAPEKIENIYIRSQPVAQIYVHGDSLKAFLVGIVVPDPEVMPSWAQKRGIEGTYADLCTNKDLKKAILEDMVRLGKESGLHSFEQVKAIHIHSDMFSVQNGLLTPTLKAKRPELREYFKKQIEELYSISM
Chain of UniProt P35612 (P35612 whole entry, looked up): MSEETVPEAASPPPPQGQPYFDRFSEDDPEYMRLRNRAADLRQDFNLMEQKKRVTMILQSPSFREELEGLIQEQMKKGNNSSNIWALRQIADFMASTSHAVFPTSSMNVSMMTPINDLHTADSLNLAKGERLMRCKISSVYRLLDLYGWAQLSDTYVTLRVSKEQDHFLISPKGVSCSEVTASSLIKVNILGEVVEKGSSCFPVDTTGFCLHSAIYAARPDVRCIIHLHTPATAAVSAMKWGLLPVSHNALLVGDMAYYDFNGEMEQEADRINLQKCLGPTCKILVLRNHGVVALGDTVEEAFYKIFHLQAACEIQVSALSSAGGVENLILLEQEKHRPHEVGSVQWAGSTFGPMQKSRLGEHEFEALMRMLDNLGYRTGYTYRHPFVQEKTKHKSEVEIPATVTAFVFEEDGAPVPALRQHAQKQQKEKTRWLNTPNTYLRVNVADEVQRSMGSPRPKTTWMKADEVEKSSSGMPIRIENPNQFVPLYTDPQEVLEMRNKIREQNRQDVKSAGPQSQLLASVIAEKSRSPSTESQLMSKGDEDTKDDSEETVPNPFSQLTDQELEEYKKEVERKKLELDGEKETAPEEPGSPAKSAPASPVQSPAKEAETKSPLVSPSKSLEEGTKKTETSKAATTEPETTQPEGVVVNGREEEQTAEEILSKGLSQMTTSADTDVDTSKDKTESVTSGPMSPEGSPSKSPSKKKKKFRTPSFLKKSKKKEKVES
Chain of UniProt Q96P47 (Q96P47 whole entry, looked up): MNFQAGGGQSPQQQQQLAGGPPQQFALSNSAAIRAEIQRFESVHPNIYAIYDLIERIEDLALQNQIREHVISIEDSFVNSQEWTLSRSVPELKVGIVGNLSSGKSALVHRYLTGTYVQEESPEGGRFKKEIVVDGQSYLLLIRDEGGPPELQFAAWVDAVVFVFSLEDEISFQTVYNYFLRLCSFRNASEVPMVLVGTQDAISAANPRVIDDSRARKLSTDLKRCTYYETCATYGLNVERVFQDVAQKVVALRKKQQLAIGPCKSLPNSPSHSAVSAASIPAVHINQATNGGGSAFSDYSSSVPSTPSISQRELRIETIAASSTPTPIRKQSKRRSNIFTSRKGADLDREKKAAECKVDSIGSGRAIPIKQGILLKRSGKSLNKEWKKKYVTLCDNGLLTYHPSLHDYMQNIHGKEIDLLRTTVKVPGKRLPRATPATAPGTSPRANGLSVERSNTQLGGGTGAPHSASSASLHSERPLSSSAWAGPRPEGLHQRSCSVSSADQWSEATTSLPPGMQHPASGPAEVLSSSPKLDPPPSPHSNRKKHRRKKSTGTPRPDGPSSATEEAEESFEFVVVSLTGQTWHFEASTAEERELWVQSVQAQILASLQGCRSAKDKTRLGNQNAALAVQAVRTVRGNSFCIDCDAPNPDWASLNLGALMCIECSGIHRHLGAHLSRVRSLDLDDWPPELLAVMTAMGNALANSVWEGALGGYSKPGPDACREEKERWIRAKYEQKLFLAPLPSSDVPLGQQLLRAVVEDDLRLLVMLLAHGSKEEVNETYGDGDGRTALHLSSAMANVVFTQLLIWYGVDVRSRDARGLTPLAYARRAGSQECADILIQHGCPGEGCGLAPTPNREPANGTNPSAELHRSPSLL
Chain of UniProt Q9HCU9 (Q9HCU9 whole entry, looked up): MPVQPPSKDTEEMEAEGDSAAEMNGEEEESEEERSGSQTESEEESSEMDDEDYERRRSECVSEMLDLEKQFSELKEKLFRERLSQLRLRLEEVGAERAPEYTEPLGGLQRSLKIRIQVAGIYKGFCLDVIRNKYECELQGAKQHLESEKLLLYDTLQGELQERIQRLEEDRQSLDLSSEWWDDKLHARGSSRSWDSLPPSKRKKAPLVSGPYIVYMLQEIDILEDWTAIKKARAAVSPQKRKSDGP
Chain of UniProt P54922 (P54922 whole entry, looked up): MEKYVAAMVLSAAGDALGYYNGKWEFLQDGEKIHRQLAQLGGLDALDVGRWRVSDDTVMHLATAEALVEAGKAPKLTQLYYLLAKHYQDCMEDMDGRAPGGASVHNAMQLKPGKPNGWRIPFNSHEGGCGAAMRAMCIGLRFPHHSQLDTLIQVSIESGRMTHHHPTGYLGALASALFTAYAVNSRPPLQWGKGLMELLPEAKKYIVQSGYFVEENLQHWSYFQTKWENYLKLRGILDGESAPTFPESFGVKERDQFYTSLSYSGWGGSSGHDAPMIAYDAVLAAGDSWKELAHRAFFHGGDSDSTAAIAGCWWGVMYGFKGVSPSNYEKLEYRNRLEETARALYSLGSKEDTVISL
Chain of UniProt Q8IXM2 (Q8IXM2 whole entry, looked up): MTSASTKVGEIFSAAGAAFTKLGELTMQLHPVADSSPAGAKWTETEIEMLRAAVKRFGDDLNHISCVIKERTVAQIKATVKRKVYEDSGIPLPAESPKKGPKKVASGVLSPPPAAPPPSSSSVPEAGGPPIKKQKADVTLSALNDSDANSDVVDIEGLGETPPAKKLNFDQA
Chain of UniProt P54252 (P54252 whole entry, looked up): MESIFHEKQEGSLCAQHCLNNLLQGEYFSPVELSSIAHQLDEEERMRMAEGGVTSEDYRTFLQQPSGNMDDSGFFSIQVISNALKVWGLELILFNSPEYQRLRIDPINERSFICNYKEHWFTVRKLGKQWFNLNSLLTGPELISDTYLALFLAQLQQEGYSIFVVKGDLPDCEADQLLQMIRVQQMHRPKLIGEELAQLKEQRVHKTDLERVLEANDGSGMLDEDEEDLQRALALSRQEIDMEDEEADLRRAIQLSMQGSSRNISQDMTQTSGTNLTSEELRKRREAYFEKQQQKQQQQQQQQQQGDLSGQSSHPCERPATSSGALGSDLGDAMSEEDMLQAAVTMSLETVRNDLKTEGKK
Chain of UniProt Q13825 (Q13825 whole entry, looked up): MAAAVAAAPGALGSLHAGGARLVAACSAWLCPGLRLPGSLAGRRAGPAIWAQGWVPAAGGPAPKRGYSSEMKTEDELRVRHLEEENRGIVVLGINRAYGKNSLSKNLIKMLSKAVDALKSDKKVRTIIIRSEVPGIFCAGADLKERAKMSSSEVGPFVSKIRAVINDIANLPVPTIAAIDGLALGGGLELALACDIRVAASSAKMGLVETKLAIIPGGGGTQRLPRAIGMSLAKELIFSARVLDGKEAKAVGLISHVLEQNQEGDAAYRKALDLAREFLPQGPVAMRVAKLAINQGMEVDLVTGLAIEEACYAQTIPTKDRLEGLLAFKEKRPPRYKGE

Point of comparison: ALG14 (UniProt Q96F25), log2 fold change -0.118. Against it:
- ADPRH (UniProt P54922) — within 0.2 log units, -0.178
- AUH (UniProt Q13825) — within 0.2 log units, -0.023
- ARRDC1 (UniProt Q8N5I2) — within 0.2 log units, -0.06
- ARHGAP25 isoform 4 (UniProt P42331) — within 0.2 log units, -0.181
- BSCL2 isoform 4 (UniProt Q96G97) — within 0.2 log units, -0.013
- BRMS1 (UniProt Q9HCU9) — higher, 0.121
- ATXN3 isoform 1 (UniProt P54252) — within 0.2 log units, -0.137
- ATXN7L3 isoform 2 (UniProt Q14CW9) — higher, 0.207
- ABCA4 (UniProt P78363) — within 0.2 log units, 0.061
- ABHD11 (UniProt Q8NFV4) — within 0.2 log units, -0.139
- AASDH (UniProt Q4L235) — within 0.2 log units, -0.12
- AGAP3 isoform 4 (UniProt Q96P47) — within 0.2 log units, -0.001
- BRAF, A0A2R8Y8E0 — within 0.2 log units, -0.31
- ARFIP1 isoform 2 (UniProt P53367) — within 0.2 log units, -0.147
- BAP18 isoform 3 (UniProt Q8IXM2) — within 0.2 log units, -0.042
- ARL4A (UniProt P40617) — within 0.2 log units, -0.117
- ACSL6 isoform 1 (UniProt Q9UKU0) — within 0.2 log units, -0.152
- AARSD1 (UniProt Q9BTE6) — within 0.2 log units, -0.048

For ADD2 isoform 9 (UniProt P35612), the log2 fold change was -1.2 (active).
